These results are taken from PubChem BioAssay AID703 (NMMLSC, 2007).

Molecules are shown by their SMILES. Unmarked numbers belong to inactive results. How the calls were made is not given here.

The target of this assay is Integrin alpha-4 (Homo sapiens) (UniProt P13612). In words: enhancers of LDV-FITC binding to VLA-4, dose response, cell-based, flow cytometry (AID 703). Conditions: Jurkat cells, active compounds read high. For orientation: A flow cytometer gives signals particle by particle.
Sequence of Integrin alpha-4 (Homo sapiens) (P13612 whole entry, looked up): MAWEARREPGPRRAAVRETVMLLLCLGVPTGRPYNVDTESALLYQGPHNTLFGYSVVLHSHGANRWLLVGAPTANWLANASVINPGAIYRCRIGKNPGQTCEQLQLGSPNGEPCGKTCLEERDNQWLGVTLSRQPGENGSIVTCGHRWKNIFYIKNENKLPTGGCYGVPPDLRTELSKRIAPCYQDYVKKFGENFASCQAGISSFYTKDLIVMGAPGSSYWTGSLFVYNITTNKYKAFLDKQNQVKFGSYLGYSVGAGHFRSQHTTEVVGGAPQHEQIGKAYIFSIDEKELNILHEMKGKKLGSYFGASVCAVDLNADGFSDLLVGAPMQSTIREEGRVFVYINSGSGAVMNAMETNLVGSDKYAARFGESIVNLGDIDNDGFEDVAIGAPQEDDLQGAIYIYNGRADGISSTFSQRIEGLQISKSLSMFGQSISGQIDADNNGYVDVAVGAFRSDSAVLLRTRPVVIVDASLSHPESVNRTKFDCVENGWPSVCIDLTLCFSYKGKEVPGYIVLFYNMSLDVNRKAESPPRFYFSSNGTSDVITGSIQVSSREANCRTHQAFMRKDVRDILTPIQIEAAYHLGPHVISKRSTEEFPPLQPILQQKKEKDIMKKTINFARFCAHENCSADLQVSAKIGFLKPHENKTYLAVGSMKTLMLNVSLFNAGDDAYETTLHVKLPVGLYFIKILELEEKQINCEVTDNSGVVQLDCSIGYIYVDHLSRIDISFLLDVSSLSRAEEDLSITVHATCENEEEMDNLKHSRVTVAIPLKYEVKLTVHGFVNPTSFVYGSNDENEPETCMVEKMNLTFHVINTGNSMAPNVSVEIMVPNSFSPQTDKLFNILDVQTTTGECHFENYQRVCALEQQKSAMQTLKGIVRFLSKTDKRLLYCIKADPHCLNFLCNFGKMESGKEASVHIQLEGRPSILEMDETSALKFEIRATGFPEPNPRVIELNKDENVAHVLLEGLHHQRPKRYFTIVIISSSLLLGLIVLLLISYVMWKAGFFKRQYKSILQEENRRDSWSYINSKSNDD
Take `N#Cc1c(N2CCCC2)nc(N)c2c(N)nc(N3CCCC3)cc12`: the activation at 0 C was 0.

Take `COC(=O)C1CCN(C(=O)NC(C)(C)C)CC1`: the activation at 0 C is 0.

With `CCCCC[C@H](O)/C=C/[C@H]1C=CC(=O)[C@@H]1C/C=C\CCCC(=O)O`, the activation at 0 C is 0.

With `CN(C)CCCN1c2ccccc2Sc2ccc(C(F)(F)F)cc21`, the activation at 0 C was 0.
